Data from PubChem BioAssay.
The source made the active and inactive calls. Unless noted, the rule behind the calls is not given here.

Columns and labels:
[1] = test system: XIP peptide (Xip251-270) binding; test: XIP fragment 251-270 binding compounds – biochemical, small-molecule microarray, fluorescence 635/667 nm, 0.1 µg/mL protein, primary screen (AID 1182); conditions: fluorescent protein binding, 635 nm, higher = more signal, called active from +8 up or from −8 down
XIP peptide (Xip251-270) = test: compounds binding XIP fragment 251-270 – biochemical, small-molecule microarray, fluorescence 635/667 nm, 0.5 µg/mL protein, primary screen (AID 1183); conditions: fluorescence 635 nm, higher = more signal
[2] = blood-stage malaria parasite viability loss – strain 3D7, DAPI fluorescence, 100 nL, primary screen (AID 1184);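 note: parasites grown inside human red blood cells in medium with human serum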; conditions: P. falciparum 3D7 growth, 3 d, higher = more signal
[3] = target: Homeobox protein Hox-A13 (Mus musculus) (UniProt Q62424); test: disruptors of Hoxa13 oligonucleotide interaction – biochemical, fluorescence polarization, labeled oligonucleotide, primary screen (AID 1185); conditions: Hoxa13:DNA binding, 15 min, higher = more signal, called active from +8 up or from −8 down
Homeobox protein Hox-A13 (Mus musculus), sequence (Q62424 whole entry, looked up): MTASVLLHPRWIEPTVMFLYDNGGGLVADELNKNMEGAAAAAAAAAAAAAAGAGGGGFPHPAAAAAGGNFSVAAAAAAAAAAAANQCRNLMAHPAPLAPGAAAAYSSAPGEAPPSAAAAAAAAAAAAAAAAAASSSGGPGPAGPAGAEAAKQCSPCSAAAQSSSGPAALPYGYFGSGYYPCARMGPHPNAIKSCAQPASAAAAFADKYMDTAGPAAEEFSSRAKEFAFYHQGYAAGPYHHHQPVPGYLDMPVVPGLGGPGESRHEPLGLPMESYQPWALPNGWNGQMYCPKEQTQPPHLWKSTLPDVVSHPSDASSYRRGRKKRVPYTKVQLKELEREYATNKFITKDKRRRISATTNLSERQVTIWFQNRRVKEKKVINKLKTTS

[4] = blockers of DNA damage checkpoint Chk1 activation – imaging, HeLa, hydroxyurea, phospho-Chk1 antibody, percent positive cells, primary screen (AID 1186); conditions: hydroxyurea-induced phospho-Chk1 immunofluorescence imaging, higher = more signal
[5] = blockers of DNA damage checkpoint Chk1 activation – imaging, HeLa, hydroxyurea, phospho-Chk1 nuclear intensity, primary screen (AID 1187); conditions: hydroxyurea-induced phospho-Chk1 immunofluorescence imaging, higher = more signal

Compound | composite z-score [1] | composite z-score (XIP peptide (Xip251-270)) | z-score [2] | z-score [3] | z-score [4] | z-score [5]
O=C1c2ccccc2[C@@]2(Cc3ccccc3N(CC(F)(F)F)C2=O)[C@H](c2ccc(CO)cc2)N1Cc1ccccc1Cl | 0.0764 (inactive) | 0.182 | -0.699 | 0.0876 (inactive) | -0.19 (inactive) | -0.245 (inactive)
Cc1ccc(S[C@]2(C(=O)NC3CC3)CC(=O)N(C3Cc4ccccc4C3)[C@@H]2c2ccc(CO)cc2)cc1 | 0.136 (inactive) | 0.876 | -0.275 | -2.74 (inactive) | -0.671 (inactive) | -0.716 (inactive)
COCCOC(=O)N1C(=O)[C@@]2(c3cc(C#CCCO)ccc31)[C@H](C(=O)Nc1nc3ccccc3s1)[C@H]1C(=O)O[C@H](c3ccccc3)[C@H](c3ccccc3)N1[C@@H]2c1ccc(OCCO)cc1 | 0.886 (inactive) | 0.744 | -1.12 | 0.518 (inactive) | -0.502 (inactive) | -0.558 (inactive)
CCN(CC)c1ccc(N2CC=CC34O[C@@H]5/C=C\CCCOC(=O)C5[C@H]3C(=O)N(CCO)[C@@H]4C2=O)cc1 (stereo partly specified) | 0.482 (inactive) | 0.643 | -1.52 | -5.79 (inactive) | 0.225 (inactive) | 0.161 (inactive)
COc1ccc(CCNC(=O)[C@@]2(Sc3ccc(C)cc3)CC(=O)N(C3CCCCC3)[C@@H]2c2ccc(CO)cc2I)cc1 | 0.0537 (inactive) | 0.753 | -2.12 | -1.88 (inactive) | 0.431 (inactive) | 1.23 (inactive)
CC1CC/C=C\[C@H]2OC34C=CCN(Cn5nnc6ccccc65)C(=O)[C@H]3N(C(CO)C(C)C)C(=O)[C@@H]4C2C(=O)O1 (stereo partly specified) | 0.575 (inactive) | 0.212 | -0.918 | -5.58 (inactive) | 0.822 (inactive) | 0.71 (inactive)
CC(C)(C)C(=O)N[C@@H](c1ccc(Cl)cc1)[C@]1(C)C[C@H]1C1CCCCC1 | 0.398 (inactive) | 0.837 | -0.827 | 2.32 (inactive) | -1.19 (inactive) | -0.627 (inactive)
COCCOC(=O)N1C(=O)[C@@]2(c3cc(C#CC4(O)CCCCCC4)ccc31)[C@H](c1ccc(O)cc1)N1[C@H](c3ccccc3)[C@H](c3ccccc3)OC(=O)[C@H]1[C@@H]2C(=O)Nc1nc2ccccc2s1 | 1.18 (inactive) | 0.708 | -0.326 | -1.3 (inactive) | 0.227 (inactive) | 0.428 (inactive)
COC(=O)C(CC#Cc1ccc2c(c1)[C@]1(C(=O)N2)[C@H](c2ccc(O)cc2)N2[C@H](c3ccccc3)[C@H](c3ccccc3)OC(=O)[C@H]2[C@@H]1C(=O)Nc1nc2ccccc2s1)C(=O)OC | 1.09 (inactive) | 0.833 | -0.591 | -0.645 (inactive) | -0.0827 (inactive) | -0.46 (inactive)
CN1C(=O)C2C=CC(C(O)C3CCCCC3)N(Nc3ccc([N+](=O)[O-])cc3[N+](=O)[O-])C2C1=O (stereo unspecified) | 0.514 (inactive) | 0.487 | 0.501 | -2.4 (inactive) | 0.168 (inactive) | 0.377 (inactive)
CC(C)(C)OC(=O)CC[C@@]12N=C(c3ccc(OCCCO)cc3)O[C@@H]1c1ccccc1N(CCS(=O)(=O)c1ccccc1)C2=O | -0.204 (inactive) | 0.569 | -1.7 | -3.42 (inactive) | -0.739 (inactive) | -0.767 (inactive)
C=CCNC(=O)[C@H]1[C@@H]2C(=O)O[C@@H](c3ccccc3)[C@@H](c3ccccc3)N2[C@@H](c2ccc(O)cc2)[C@]12C(=O)N(C(=O)OCCOC)c1ccc(C#CCNC(N)=O)cc12 | 0.17 (inactive) | 0.53 | 2.38 | -3.07 (inactive) | -0.237 (inactive) | -0.625 (inactive)
COc1ccc(CCNC(=O)[C@@]2(C)c3ccccc3C(=O)N(Cc3cc(F)cc(C(F)(F)F)c3)[C@H]2c2ccc(CO)cc2)cc1 | 0.17 (inactive) | 0.464 | -1.49 | -4.2 (inactive) | 0.027 (inactive) | 0.116 (inactive)
CC(C)C[C@H]1NC(=O)[C@@]23C(=O)N[C@@H](Cc4ccccc4)C2[C@H](C)[C@@]2(C)O[C@H]2C3/C=C/C/C=C\CNC(=O)[C@H](Cc2ccccc2)NC1=O (stereo partly specified) | 0.303 (inactive) | 0.725 | -1.45 | -7.51 (inactive) | -0.0464 (inactive) | 0.426 (inactive)
CCCCC=C[C@@H](NC(=O)Oc1cccc(C(F)(F)F)c1)c1ccccc1 | -0.361 (inactive) | 0.168 | -1.01 | -0.127 (inactive) | 0.38 (inactive) | -0.018 (inactive)
CCCN1C(=O)[C@]2(CCS(=O)(=O)c3ccccc3)N=C(c3ccc(OCCCO)cc3)O[C@@H]2c2ccccc21 | -0.0893 (inactive) | 0.11 | -2.6 | -5.36 (inactive) | -0.701 (inactive) | -0.918 (inactive)
O=C(NCc1ccccc1)[C@@H]1c2ccccc2C(=O)N(CC23CC4CC(CC(C4)C2)C3)[C@H]1c1ccc(CO)cc1 | 0.149 (inactive) | 0.794 | -1.76 | -3.43 (inactive) | -0.221 (inactive) | -0.338 (inactive)
O=C(C1N=C(c2ccc(OCCCO)cc2)N(c2ccccc2)O1)N1CCOCC1 (stereo unspecified) | 0.254 (inactive) | 0.206 | -0.277 | -2.88 (inactive) | -0.554 (inactive) | -0.262 (inactive)
CCc1oc(CC[C@@H](CO)NC(=O)NCCn2cc(C3(O)CCCCC3)nn2)c(C(=O)OC)c1C(=O)OC | 1.53 (inactive) | 0.875 | -0.397 | -3.56 (inactive) | 0.259 (inactive) | -0.0163 (inactive)
COCC(=C=CC[C@H](O)c1ccccc1OCCO)C[C@H](O)c1cc(Cl)cc(Cl)c1O | 0.549 (inactive) | 0.736 | -0.254 | -3.5 (inactive) | 1.36 (inactive) | 0.764 (inactive)
CC(C)(C)OC(=O)CC[C@@]1(C(=O)NCCN2CCOCC2)N=C(c2ccc(OCCCO)cc2)O[C@@H]1c1ccccc1N=[N+]=[N-] | 0.171 (inactive) | 0.401 | -1.85 | -3.61 (inactive) | 0.17 (inactive) | 0.297 (inactive)
CS(=O)(=O)CCOC(=O)C1=CC(CCCO)=CC(c2ccc(CN3CCCC3)cc2)N(Cc2cc3c(cc2Br)OCO3)C=C1C(=O)OCCS(C)(=O)=O (stereo unspecified) | 0.597 (inactive) | 0.732 | -2.66 | -0.776 (inactive) | -1.45 (inactive) | -0.549 (inactive)
O=C1NC(=O)C2C1C=CC(C(O)c1cccc3ccccc13)N2Nc1ccccn1 (stereo unspecified) | -0.219 (inactive) | 0.395 | 0.181 | -1.71 (inactive) | -0.146 (inactive) | -0.382 (inactive)
[N-]=[N+]=NCc1ccccc1[C@@H]1OC(c2ccc(OCCCO)cc2)=N[C@]1(Cc1ccccc1N=[N+]=[N-])C(=O)N1CCOCC1 | 0.129 (inactive) | 0.706 | -2.03 | -2.15 (inactive) | 0.0823 (inactive) | 0.515 (inactive)
NCCCCCNC(=O)[C@@H]1C[C@@H]2C(=O)NCC(=O)N2[C@@H]1c1ccc(O)cc1 | 0.715 (inactive) | 0.416 | 0.112 | -1.06 (inactive) | -0.44 (inactive) | -0.316 (inactive)
C=CC[C@@]1(C(=O)NCc2ccccc2)N=C(c2ccc(OCCCO)cc2)O[C@@H]1c1ccccc1N=[N+]=[N-] | 0.0885 (inactive) | 0.764 | -1.92 | -1.72 (inactive) | -0.334 (inactive) | -0.183 (inactive)
